According to PubChem BioAssay AID652119 (Broad Institute, 2013):
The source made the active and inactive calls.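 How the source made its calls: active means compounds whose fitted half-maximal cell-killing potency is at most twice their top tested dose; inconclusive means flat curve with 30 to 70% signal loss, or poor fit; inactive means the rest.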

Assay: loss of viability in embryonic kidney cells – cell-based, HEK293T, ATP luminescence, dry powder, cytotoxicity control, dose response (AID 652119)
Settings: CellTiter-Glo ATP luminescence, 48 h; series mostly up to 26 µM; activity change, negative = cytotoxicity: at the top concentration

| Compound | activity change, negative = cytotoxicity |
| --- | --- |
| C=CCOc1ccc(CN2CCC(CCOc3ccccc3)(C(=O)N(C)CC)CC2)cc1Cl | -2.65% (inactive) |
| CCOC(=O)C1(CCOC)CCCN(Cc2ccc(Cl)cc2)C1 (stereo unspecified) | -10.5% [at 8 µM] (inactive) |
| O=C(N1CCCC1)C1(CCOc2ccccc2)CCN(Cc2ccc(O)c(Cl)c2)CC1 | -0.18% (inactive) |
| CCOC(=O)C1(Cc2cccc(OC)c2)CCN(Cc2ccc(O)c(Cl)c2)CC1 | -15.9% (inactive) |
| CCOC(=O)c1c(CN2CCN(CCO)CC2)n(-c2ccccc2)c2cc(Br)c(O)cc12 | -10.7% (inactive) |
| CCOC(=O)C1CCN(C(=O)OC(C)(C)C)CC1 | 5.27% (inactive) |
| CCOC(=O)C1(CCOC)CCN(Cc2ccc(O)c(Cl)c2)CC1 | -8.61% (inactive) |
| CCOC(=O)C1(CCOc2ccccc2)CCN(C(=O)OC(C)(C)C)CC1 | -9.74% (inactive) |
| CCOC(=O)C1(CCOc2ccccc2)CCN(Cc2ccc(OC)c(Cl)c2)CC1 | -4.83% (inactive) |
| CCOC(=O)C1(Cc2ccccc2)CCN(Cc2ccc(O)c(Cl)c2)CC1 | -9.71% (inactive) |
| C=CCOc1ccc(CN2CCC(CCOc3ccccc3)(C(=O)O)CC2)cc1Cl | 12.4% (inactive) |
